# Screening data: PubChem BioAssay, several laboratories
# PP1 inh: PP1-alpha phosphatase inhibitors, primary screen, counter-screen for PP5 inhibitor project, biochemical, fluorescence, OMFP substrate, single point; purified PP1alpha; inhibition, % at 6.7 µM; 0.9% of 320,000 active; AID 2235, 2010;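 active means inhibition above the mean inhibition of all tested compounds plus 3 SD, computed separately for each screening campaign, cut at about 15% in these data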
# Target sequence (P62136 whole entry, looked up): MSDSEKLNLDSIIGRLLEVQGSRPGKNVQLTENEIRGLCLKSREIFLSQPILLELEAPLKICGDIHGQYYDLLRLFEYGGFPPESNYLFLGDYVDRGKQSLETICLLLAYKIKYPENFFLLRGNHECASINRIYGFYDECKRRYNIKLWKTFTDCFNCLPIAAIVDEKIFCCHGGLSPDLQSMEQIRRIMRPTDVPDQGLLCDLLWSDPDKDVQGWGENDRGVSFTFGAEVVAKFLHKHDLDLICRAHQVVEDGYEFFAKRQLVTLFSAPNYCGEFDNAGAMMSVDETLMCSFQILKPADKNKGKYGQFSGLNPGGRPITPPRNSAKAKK
# Exocytosis inh: LAMP-1 surface exposure blockers, TALL-104 cells – cell-based, flow cytometry, MLPCN library, primary screen; TALL-104 LAMP-1 surface exposure; cells stimulated with thapsigargin and PMA; inhibition, % at 10 µM; 0.66% of 360,000 active;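 active means inhibition above about 55%, limit read from the data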
# NadD block: inhibitors of S. aureus NadD, primary screen, biochemical, colorimetric, uHTS. Nicotinate-nucleotide adenylyltransferase NadD (Staphylococcus aureus N315). purified NadD enzyme, colorimetric absorbance read-out. inhibition, % at 20 µM. 0.78% of 360,000 active. AID 602399, 2012; in the data active means inhibition above about 26%
# GRK2 aptamer HTS: compounds blocking aptamer binding on GRK2 – biochemical, human GRK2, bead flow cytometry, HTS, primary screen. 0.59% of 330,000 active. inhibition of aptamer binding, % at 10 µM. AID 488847, 2010. Beta-adrenergic receptor kinase 1 (Homo sapiens), P25098. FAM-aptamer displacement from GRK2;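 active means inhibition of aptamer binding above 40%, roughly 3 SD of noise, on plates passing a quality check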;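 further: median bead fluorescence of bound FAM aptamer so fluorescent compounds give negative values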
# B2AR ag: beta2AR agonists driving receptor internalization, primary screen, cell-based, FAP fluorogen, flow cytometry; response, % (concentration not given with the values); 0.43% of 340,000 active; Am2.2-beta2AR cells; Beta-2 adrenergic receptor (Homo sapiens), P07550;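 active means response above a set limit, near 3 SD of response in nonfluorescent compounds, cut at about 42% in these data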
# B2AR ag CP1: beta2AR agonists via receptor internalization, confirmation, cell-based, FAP fluorogen, flow cytometry, single point, cherry pick 1; 25% of 1,100 active; percent response (surface receptor), % at 10 µM; shares compounds with B2AR ag; Am2.2-beta2AR cells, FAP surface receptor; hits give low values;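 active means surface receptor percent response at or below 58%, roughly 3 SD from nonfluorescent compounds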
# B2AR FAP counter: fluorescence artifact in beta-2AR agonist FAP counterscreen. AID 588765. shares compounds with B2AR ag. Am2.2 cells, FAP fluorogen flow cytometry; hits give low values. calls only at 10 µM. 1,100 tested, under 10 active;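 active means percent response below a set limit in fluorescence channel 1 and below 50% in channel 8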
# * hit, by the source's call; i = inactive; x = no result given; + = active, no number. A selection: hits, their analogues and other compounds. The true share with any hit is near 2.9%.
SMILES,PP1 inh,Exocytosis inh,NadD block,GRK2 aptamer HTS,B2AR ag,B2AR ag CP1,B2AR FAP counter
COc1ccc(CCNCC(O)COc2cccc(Br)c2)cc1OC (centres undefined),5,9,-11,1,-12,x,x
O=C(COC(=O)c1cc([N+](=O)[O-])ccc1N1CCOCC1)c1ccccc1,-1,9,-3,0,-7,x,x
O=C(CCn1c(=O)[nH]c2ccsc2c1=O)NCc1ccc(F)cc1,-3,-4,0,0,-7,95,i
CSc1ccc(S(=O)(=O)N2CCC(C(=O)NCC3CCCO3)CC2)cc1 (centres undefined),4,-4,4,0,155*,108,i
CC1(C)Cc2c(c(N3CCOCC3)nc3sc4c(NCCN)ncnc4c23)CO1,x,-1,-3,x,105*,10*,i
O=C(N=Nc1c(O)n(Cc2ccccc2)c2ccccc12)c1ccc(O)cc1,7,24,28,2,-13,x,x
COCCn1c(SCc2nnc(-c3ccccc3)o2)nc2sc3c(c2c1=O)CCC3,x,4,4,x,121*,130,i
Oc1ccccc1Nc1nc(NCC2CCCO2)c2ccccc2n1 (centres undefined),4,10,-7,0,47*,8.6*,+
O=C(CCCCCn1c(=O)[nH]c2ccsc2c1=O)NCc1ccc2c(c1)OCO2,0,-2,1,0,113*,26*,i
CCOC(=O)c1csc(-c2csc(CCNC(=O)c3ccccc3)n2)n1,x,-11,-3,x,x,x,x
Cc1cccc(OCc2n(CC(=O)OC3CC(C)CCC3C(C)C)c3ccccc3[n+]2C)c1 (centres undefined),15,89*,16,0,10,96,i
CN(C)c1ccc(C=c2c3ccccc3n3c2c2ccccc2[n+]3C)cc1,x,-20,54*,x,50*,91,i
CC(=O)c1oc2ccccc2c1NC(=O)CCCN1C(=O)c2ccccc2C1=O,-2,-5,-4,1,68*,101,i
CC(C)c1ccc(NC2CCCN(C(=O)c3ccsc3)C2)cc1 (centres undefined),1,3,3,0,6,x,x
Cc1nc2ccc(Cl)cc2c(-c2ccccc2Cl)c1CC(=O)O,-1,-3,3,0,46*,93,i
CCOC(=O)COc1cccc2c(=O)n(CC(=O)NCCc3ccccc3)ccc12,-2,2,-5,0,44*,85,i
CCC1(C)CC(C(CC(=O)O)c2ccc(C)cc2)CCO1 (centres undefined),-3,-1,-1,4,0,x,x
O=C(N/N=C/c1cc([N+](=O)[O-])ccc1O)C12CC3CC(CC(C3)C1)C2,1,10,3,0,4,x,x
CCCN(CCC)C(=O)c1ccc2nc(-c3ccc(OC)c(OC)c3)c(-c3ccc(OC)c(OC)c3)nc2c1,8,2,-14,6,43*,123,i
COc1cc(NCCCCCCCN)c2ncccc2c1,1,8,18,2,25,x,x
Cc1ccc(C)c(NC(=S)c2ccccn2)c1,-3,4,-2,2,-2,114,i
Cc1ccc(S(=O)(=O)N(Cc2cccnc2)Cc2cc3ccccc3[nH]c2=O)cc1,-2,7,4,0,-11,154,i
CCNc1sc(C(=O)c2cccs2)c(N)c1C#N,1,-2,5,4,9,x,x
CN(C)c1ccc(/C=C(/NC(=O)c2ccccc2)C(=O)N2CCCC2)cc1,2,2,7,2,2,x,x
COc1cccc(C2C(C(=O)c3cc4cccc(OC)c4o3)=C(O)C(=O)N2c2cc(C)on2)c1OC (centres undefined),11,-3,7,9,-4,x,x
CCOc1ccc(N2CC(C(=O)Nc3ccccc3N3CCOCC3)CC2=O)cc1 (centres undefined),1,2,2,2,1,x,x
